# Reference: PubChem BioAssay AID1986 (Sanford-Burnham Center for Chemical Genomics, 2009)
# The campaign covered roughly 290,000 compounds. About 890 (0.31%) were called active. Rule as the data show it: active = inhibition mostly above about 52% (no sharp cut-off); inactive = mostly below about 76%. The full list was thinned out, with actives kept by preference.
# Experiment: cell-free HIV fusion peptide-binding blockers – biochemical, uHTS, fluorescence dequenching, primary screen (AID 1986)
# Conditions: 30 min, stronger effect = higher value
# [1] = measured here: repeat confirmation average inhibition, at 18.6 µM
SMILES,inhibition (at 20 µM),inhibition [1] [%]
Cc1ccc2c(c1)NC(=O)c1cc([N+](=O)[O-])ccc1O2,2.5% (inactive),–
COc1ccc(-c2nn(-c3ccccc3)cc2/C=C2/SC(=S)N(CCC(=O)O)C2=O)cc1,-0.4% (inactive),–
O=C1/C(=C\c2ccco2)CCC/C1=C\c1ccco1,69.6% (inactive),3.2
Cc1cccc(NC(=O)CN2C(=O)CCS(=O)(=O)c3ccccc32)c1C,0% (inactive),–
Cc1ccc(-c2onc3ccc(C=O)cc23)cc1,-0.6% (inactive),–
COc1cc(C(=O)Oc2cc(C)[nH]c(=O)c2[N+](=O)[O-])cc(OC)c1OC,0.4% (inactive),–
COc1cc(/C=C2/C(=N)N3C(=NC2=O)SN=C3S(=O)(=O)C(C)C)ccc1OS(=O)(=O)c1ccccc1,71.6% (active),–
COC(=O)C1CCCCN1C(=O)c1cccc(OC2CCN(C(=O)C3CC3)CC2)c1 (stereo not drawn),1.5% (inactive),–
N#C/C(=C\c1ccc(N2CCOCC2)o1)C(=O)NC1CCCCC1,66.5% (active),55.2
Cc1nc2c(C(=O)NCc3ccccc3Cl)c[nH]n2c(=O)c1Cl,49.3% (inactive),–
Cc1csc(NC(=O)/C=C/c2ccc(C)o2)n1,8.7% (inactive),–
Cc1c(OCC(=O)OC(C)(C)C)ccc2c3c(c(=O)oc12)CCC3,1.6% (inactive),–
CC(=O)Nc1cccc(NC(=O)CSc2ncc(-c3ccccc3)[nH]2)c1,0.5% (inactive),–
C[C@H](NC(=O)C1CCN(S(=O)(=O)c2ccccc2)CC1)C(=O)NCc1cccc(Cl)c1,-1.4% (inactive),–
CN(c1ccc(C(=O)N2CCCCC2)cc1)S(=O)(=O)c1cccs1,0.7% (inactive),–
CC1=C(C(=O)Nc2ccc(C(=O)NC(C)c3ccccc3)cc2)SCCO1 (stereo not drawn),2.3% (inactive),–
O=C(OCCN1C(=O)c2cccc3c(N4CCOCC4)ccc(c23)C1=O)c1ccc(Cl)cc1,149% (inactive),–
CCCC(=O)NC(Nc1ccc(S(=O)(=O)Nc2cc(C)on2)cc1)(C(=O)OCC)C(F)(F)F (stereo not drawn),-1.8% (inactive),–
O=C1NC(=Nc2ccccc2Cl)S/C1=C\c1cccc([N+](=O)[O-])c1,75.6% (inactive),29.4
CCN(CC)c1nc2c3c(nc4c(c3c1C#N)CC(=O)N4c1ccc(Cl)cc1)NC(C)=N2,16.3% (inactive),–
Cc1onc(-c2c(F)cccc2Cl)c1C(=O)OCC(=O)NC(N)=O,-0.8% (inactive),–
CCC1=NN2C(=N)/C(=C\c3ccc(SCc4ccco4)o3)C(=O)N=C2S1,-2.8% (inactive),–
COCCn1c(=NC(=O)CCS(=O)(=O)c2ccccc2)sc2c(OC)ccc(OC)c21,1.4% (inactive),–
CCOc1cc(/C=C2\SC(=Nc3ccc(F)cc3)N(c3ccc(F)cc3)C2=O)ccc1OCC(=O)O,41.5% (inactive),–
O=[N+]([O-])c1ccccc1OCCCNCc1ccccc1,1.6% (inactive),–
N/C(=N\NC(=O)c1cccs1)c1cc2ccccc2oc1=O,1.8% (inactive),–

SMILES,inhibition (at 20 µM),inhibition [1] [%]
CCOC(=O)c1ccc2c(c1)C1C=CCC1C(C(=O)OCC)N2 (stereo not drawn),19.8% (inactive),–
Cc1ccccc1NC(=O)Cn1c(=O)sc2ccccc21,-1.5% (inactive),–
CN(C)C(=O)c1ccc(-c2cc(C(F)(F)F)nn2C)s1,-1.2% (inactive),–
Cc1c(O)c2c3c(cccc3c1O)C(=O)N(c1ccccc1)C2=O,57.9% (active),55.3
O=C1C(=Cc2cccn2-c2ccc(O)cc2)C(=O)c2ccccc21,63.1% (active),70.3
Cc1c(N=C2N=C(NC(=O)c3cccs3)c3ccccc32)c(=O)n(-c2ccccc2)n1C,75.3% (active),–
COc1ccc2nc(C)cc(NCc3cccc(C(F)(F)F)c3)c2c1,-0.7% (inactive),–
Cc1ccc(/C=C2/NC(=O)N(Cc3ccccc3F)C2=O)s1,64% (active),72.6
Cn1cc(/C=C2\SC(=S)N(NC(=O)c3cccc(Cl)c3)C2=O)c2ccccc21,69.3% (active),–
CCOC(=O)c1cc(CC)sc1NC(=O)COc1ccc2c(C)cc(=O)oc2c1,-0.1% (inactive),–
CCC1=NN2C(=N)/C(=C\c3cccn3-c3ccc(C)c(C)c3)C(=O)N=C2S1,35.7% (inactive),–
Cc1oncc1C(=O)NC1CCCCC1,0.8% (inactive),–
O=C(O)CN1C(=O)/C(=C/c2ccc(SCc3ccccc3)o2)SC1=S,73.1% (active),105
CC(=O)Nc1ccc(NS(=O)(=O)c2cc([N+](=O)[O-])ccc2C)cc1,0.5% (inactive),–
COc1cc(N2CCCC2)c(OC)cc1/C=C1/NC(=S)NC1=O,121% (active),–
CC(C)N1C(=O)S/C(=C\c2ccc(-c3ccc(Cl)c(C(=O)O)c3)o2)C1=O,24.7% (inactive),–
Cc1nc(NC(=O)/C=C/c2ccccc2)sc1C(=O)N1CCCCC1,-0.3% (inactive),–
CC1(C)CCCC2=C1CC1C(=O)N(Cc3cccnc3)C(=O)C1C2 (stereo not drawn),1.5% (inactive),–
O=C1NC(=Nc2ccccc2Cl)S/C1=C\c1ccc(C(=O)O)cc1,26.9% (inactive),–
COc1ccccc1CC(=O)Nc1cccc2c1CCCC2,-2.5% (inactive),–
O=C(N/N=C/c1cc(Br)cc(Br)c1O)c1cccc(S(=O)(=O)N2CCOCC2)c1,80.2% (active),53.2
Cc1ccc(-n2cccc2/C=C2/C(=N)N3C(=NC2=O)SN=C3S(C)(=O)=O)cc1,77.1% (active),–
Cc1ccc(-n2nnc(-c3cc4ccccc4nc3Cl)n2)cc1,0.2% (inactive),–
O=C(O)/C=C/c1cccc(NC(=O)Nc2ccc([N+](=O)[O-])cc2)c1,1.6% (inactive),–
CC(C)COc1ccc(S(=O)(=O)n2cc(F)c(=O)[nH]c2=O)cc1,2.9% (inactive),–
COc1cc(/C=C2\SC(=Nc3ccc(O)cc3)NC2=O)cc(OC)c1O,-2.7% (inactive),–

SMILES,inhibition (at 20 µM),inhibition [1] [%]
COc1cc(/C=C2/C(=O)NN(c3ccc(Cl)c(Cl)c3)C2=O)cc([N+](=O)[O-])c1O,50.8% (active),–
CCN(CC)c1ccc2cc(C(N)=O)/c(=N\NC(=O)c3ccncc3)oc2c1,97.7% (active),54.3
COc1cc(/C=C(/C#N)c2nc3ccccc3[nH]2)ccc1OC(=O)c1ccco1,0.5% (inactive),–
c1cc(CNc2ccc3c(c2)OCO3)ccn1,4.7% (inactive),–
O=C(O)c1cc(N2CCOCC2)nc2ccccc12,0.2% (inactive),–
Cc1ccc2nc(N/C(=N/S(=O)(=O)c3ccc(F)cc3)c3ccccc3)sc2c1,8.2% (inactive),–
COc1ccc(/C=C2\N=C(C)OC2=O)cc1OC,0.7% (inactive),–
COc1c(Br)cc(/C=N/n2c(-c3ccccc3)n[nH]c2=S)c(O)c1Br,44.2% (inactive),–
NC(=O)C1=C[C@H](c2ccc(C(F)(F)F)cc2)C[C@H](OCCCCO)O1,-0.7% (inactive),–
COc1ccc2cc3[n+](cc2c1OC)CCc1cc2c(cc1-3)OCO2,-1.4% (inactive),–
O=C(CCCCCCCCC(=O)N/N=C/c1ccco1)N/N=C/c1ccco1,-2.2% (inactive),–
COc1ccc(CC(=O)N(C)CC(=O)Nc2ccccc2SC)cc1,3.4% (inactive),–
CCCCCCn1c(=O)[nH]c2nc3cc(N)c(C)cc3nc2c1=O,38.8% (inactive),–
O=C(NCc1cccs1)C1CC(=O)N(c2ccccc2)C1 (stereo not drawn),-2.2% (inactive),–
O=C(Nc1nc(-c2ccccc2)cs1)c1ccccc1NS(=O)(=O)c1ccc(F)cc1,71.5% (active),–
Cc1cc(-c2ccccc2)n2ncnc2n1,0.4% (inactive),–
O=C(N/N=C/c1cc([N+](=O)[O-])cc([N+](=O)[O-])c1O)/C(=C\c1cccs1)NC(=O)c1ccccc1,65% (active),–
Cc1ccc(-c2csc3ncnc(SCc4ccc(C(=O)O)cc4)c23)cc1,66.8% (active),–
COc1cccc(-n2c(C)cc(/C=C3/C(=N)N4C(=NC3=O)SN=C4S(C)(=O)=O)c2C)c1,148% (inactive),–
COc1cc(/C=N/NC(N)=O)ccc1OCC(=O)Nc1ccc(C)c(C)c1,11.1% (inactive),–
O=C1NC(=Nc2ccccc2)/C(=C/c2ccco2)S1,47.9% (inactive),–
O=C(O)C(Cc1ccccc1)N1C(=O)/C(=C/c2cccs2)SC1=S (stereo not drawn),17.7% (inactive),–
N#C/C(=C\c1ccc(-c2ccc(S(=O)(=O)N3CCOCC3)cc2)o1)C(=O)NC1CC1,5.1% (inactive),–
O=C(O)c1cccc(N/N=C/c2ccc(OC(F)(F)F)cc2)c1,26.1% (inactive),–
Cc1c(NC(=O)c2c(F)cccc2F)c(=O)n(-c2ccccc2)n1C,0.4% (inactive),–
CCOC(=O)c1cnc2c(ccc3ccccc32)c1NCCN(C)C,-0.1% (inactive),–

SMILES,inhibition (at 20 µM),inhibition [1] [%]
CC1(C)OC(=O)C(=Cc2ccc(-c3ccc(Cl)c(C(=O)O)c3)o2)C(=O)O1,36.9% (inactive),–
CCCC1=NN2C(=N)/C(=C\c3ccc(SCc4ccco4)o3)C(=O)N=C2S1,-0.5% (inactive),–
COc1cc(/C=N/NC(=O)c2cccc(S(=O)(=O)N3CCOCC3)c2)cc(OC)c1O,-3.4% (inactive),–
O=C1/C(=C/c2cccs2)CCC/C1=C\c1cccs1,31.9% (inactive),–
Cc1ccccc1N1C(=O)c2cccc3c(N(C)CCO)ccc(c23)C1=O,2.4% (inactive),–
Cc1ccc(N2CC(C(=O)Nc3nnc(SCC(=O)NCC4CCCO4)s3)CC2=O)cc1 (stereo not drawn),0.9% (inactive),–
CN1C(=S)N(c2cccnc2)C(=O)/C1=C\c1ccc(N(C)C)cc1,6.7% (inactive),–
NC(=O)C1CCN(C(=O)CN2CCc3ccccc32)CC1,-0.5% (inactive),–
N#Cc1c(N)sc2c1CCCCCC2,-2% (inactive),–
N=C1/C(=C\c2coc3ccccc3c2=O)C(=O)N=C2SC=CN12,146% (inactive),–
CCCCc1ccc(-c2csc(/C(C#N)=C\c3ccco3)n2)cc1,58.3% (active),–
O=c1c2cn[nH]c2[nH]c(=S)n1-c1ccccc1,1.4% (inactive),–
O=C(Nc1ccccc1C(=O)O)c1cccc(N2C(=O)c3ccccc3C2=O)c1,2.5% (inactive),–
O=C(N/N=C/c1cc(Br)cc(Br)c1O)c1ccncc1,103% (active),59.2
Cc1c(C(=O)OCC(=O)N(C)c2ccccc2)oc2ccccc12,1.2% (inactive),–
CN(C)/C=C1/C=C(C=O)OC1=O,-0.5% (inactive),–
CN(C)n1cnc2ccsc2c1=O,1.1% (inactive),–
O=C(NC(=S)NC1CCSC1=O)c1ccc([N+](=O)[O-])cc1 (stereo not drawn),-1.4% (inactive),–
CCN(CC)c1ccc(/C=C/c2nc3ccccc3s2)cc1,53% (active),–
C=CCn1c(CCC(O)COCCC)n[nH]c1=S (stereo not drawn),-0.8% (inactive),–
N=C1S/C(=C\c2ccco2)C(=O)N1c1nccs1,51.1% (active),–
O=C(CN1C(=O)/C(=C\c2cccs2)SC1=S)Nc1cccc(C(=O)O)c1,32.4% (inactive),–
O=C(O)c1cccc(Cn2c(Cl)c(/C=N/NC(=O)c3cc4ccccc4cc3O)sc2=O)c1,61.5% (active),–
COc1cc(/C=C2/C(=N)N3N=C(C)SC3=NC2=O)ccc1OS(=O)(=O)c1ccc(C)cc1,13.4% (inactive),–
CCOC(=O)CCSc1nc(C(C)(C)C)cc(C(F)(F)F)c1C#N,-0.1% (inactive),–
